Source: PubChem BioAssay (NCI)
This is part of a sample that, as a whole, favours compounds with a hit. Of some 83,000 tested, about 20% had one in any assay.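 Note: values are percent growth. 100 is the growth of untreated cells, values between 100 and 0 indicate rising inhibition; between -100 and 0 indicates cell death.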 Activity calls are given as the source filed them. How the source made its calls: active means growth percent below 10; inactive means the rest.

Tested on: OVCAR-8 ovarian
Assay: NCI-60 one-dose screen, 48 h (100 = growth as untreated, 0 = no growth, -100 = all killed)
Conditions: 10 µM unless noted

Structure (SMILES)	growth
C[n+]1c2ccccc2c(NC2CCNCC2)c2[nH]c3ccccc3c21	15.2% (inactive)
[O-]/[N+](=C\C=C\c1ccccc1)c1ccccc1	121% (inactive)
CCCn1cnc2c1c(=O)n(CCCCC(C)=O)c(=O)n2C	98.3% (inactive)
O=C1/C(=C/c2ccc3cccc(Cl)c3n2)SC(=S)N1CCc1ccc(O)cc1	92.3% (inactive)
CN=C(NC)N/N=C(C)\C=N\NC(=NC)NC	102% (inactive)
CCN(CC)CCCNCCCNc1cc(OC)cc2cccnc12	88.8% (inactive)
COc1cc2c(cc1OCCCOc1ccc(-c3cc4ccccc4c4ccccc34)cc1)N=C[C@@H]1CCCN1C2=O	-6.49% (active)
Nc1ccc(C2=NN(c3ccccc3)C(c3ccc(Cl)cc3)C2)cc1 (stereo not drawn)	81.8% (inactive)
O=C1C[C@@H]2/C(=C(O)\C=C\c3ccccc3)C(=O)C=C[C@@H]2O1	8.54% (active)
COc1ccc(-c2cc(C(=O)Nc3nc4cc(C)c(C)cc4s3)nc3cc(-c4ccccc4)nn23)cc1OC	110% (inactive)
CCC(=O)Nc1ccccc1C#C/C=C\C#Cc1ccccc1C(F)(F)F	106% (inactive)
Oc1ccccc1C=Nc1ccccc1N=Cc1ccccc1O.[Cu+2]	15.1% (inactive)
CCOc1cccc(C2CC(=O)Nc3cc4c(cc32)OCO4)c1 (stereo not drawn)	89% (inactive)
NC(N)=NN=c1c(=O)c2ccccc2c1=O	81.5% (inactive)
O=[N+]([O-])c1ccc(Oc2cccc(C(F)(F)F)c2)c([N+](=O)[O-])c1	12.7% (inactive)
CCCCCCCCCCCCNc1ncnc2[nH]ncc12	77.3% (inactive)
Cc1ccc2c(c1)C(=O)/C(=C/c1ncc([N+](=O)[O-])n1C)O2	-30.8% (active)
O=C(/C=C/c1cccnc1)NCCCCC1CCCN(C(=O)c2ccccc2)C1 (stereo not drawn)	22% (inactive)
O=C(/C=C/c1cccnc1)/C=C/c1cccnc1	-25.2% (active)
COc1ccc(-n2nnc(C(=O)O)c2-c2cc(OC)c(OC)c(OC)c2)cc1	100% (inactive)
COc1cc2c(cc1OCCCCCn1c(-c3ccc(OCc4ccccc4)cc3)nc3cc(N4CCOCC4)ccc31)N=C[C@@H]1CCCN1C2=O	21.2% (inactive)
O=C1C(=O)c2ccc(Br)cc2-c2cc(Br)ccc21	-1.14% (active)
CCC(C)CC(C)C(=O)c1c(O)ccn(OC)c1=O (stereo not drawn)	66.3% (inactive)
NNC(=O)NO	102% (inactive)
COc1ccc(C2CC(c3cccc(Nc4ccnc5cc(Cl)ccc45)c3)=NN2C=O)cc1 (stereo not drawn)	35.1% (inactive)
C=CC1=C(C(=O)O)N2C(=O)[C@@H](NC(=O)/C(=N\O)c3csc(N)n3)[C@H]2SC1 (stereo in doubt)	102% (inactive)
CC(=O)Oc1ccc(C2OC(c3ccc4ccccc4c3OC(C)=O)=NN2C(C)=O)c(OC(C)=O)c1 (stereo not drawn)	8.13% (active)
Cc1ccc(NC(=O)COC(=O)c2ccc(S(=O)(=O)N3CCCCCC3)cc2)cc1	98.8% (inactive)
